Experimental findings from PubChem BioAssay (Tox21) are described below.

Records with an inconclusive call do not appear. Active and inactive are the calls of the source. The call rests on the fitted dose curve.

Chain of Thyrotropin receptor (Homo sapiens) (P16473 whole entry, looked up): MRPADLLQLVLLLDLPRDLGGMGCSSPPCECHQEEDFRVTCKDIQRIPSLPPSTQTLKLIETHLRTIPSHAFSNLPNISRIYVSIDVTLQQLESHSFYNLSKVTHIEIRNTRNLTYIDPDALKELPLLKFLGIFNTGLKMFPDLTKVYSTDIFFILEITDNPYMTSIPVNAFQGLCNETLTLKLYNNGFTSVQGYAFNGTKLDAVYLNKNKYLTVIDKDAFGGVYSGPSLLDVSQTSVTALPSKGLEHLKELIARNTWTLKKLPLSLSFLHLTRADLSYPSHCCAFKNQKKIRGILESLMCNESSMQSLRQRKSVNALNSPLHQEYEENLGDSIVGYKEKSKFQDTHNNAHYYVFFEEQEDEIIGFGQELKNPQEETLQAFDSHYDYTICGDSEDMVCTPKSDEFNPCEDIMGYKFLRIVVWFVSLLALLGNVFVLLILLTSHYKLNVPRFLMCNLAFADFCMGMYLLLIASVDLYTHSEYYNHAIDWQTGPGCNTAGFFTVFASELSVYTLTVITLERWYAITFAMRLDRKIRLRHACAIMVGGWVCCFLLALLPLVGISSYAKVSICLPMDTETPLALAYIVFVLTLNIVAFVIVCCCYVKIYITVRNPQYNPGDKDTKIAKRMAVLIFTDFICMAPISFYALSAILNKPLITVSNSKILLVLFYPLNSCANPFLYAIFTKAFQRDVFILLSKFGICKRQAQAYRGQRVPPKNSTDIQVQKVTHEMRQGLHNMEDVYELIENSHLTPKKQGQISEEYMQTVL

This assay concerns the target Thyrotropin receptor (Homo sapiens) (UniProt P16473). Briefly: qHTS assay to identify small molecule antagonists of the thyroid stimulating hormone receptor (TSHR) signaling pathway (AID 1259385). Further: nearly all actives have a fitted effect of over 20% in size. The conditions noted are these: TSHR-HEK293 cAMP HTRF, TSH-stimulated antagonist mode; series mostly up to 92.4 µM. The source says: U.S. Tox21 Program National Center for Advancing Translational Sciences [NCATS] NIH Chemical Genomics Center [NCGC] U.S. Environmental Protection Agency [EPA] National Institutes of Environmental Health Sciences [NIEHS] National Toxicology Program [NTP] U.S. Food and Drug Administration [FDA] Tox21 Assay Overview: TSHR is the receptor for thyrotropin (thyroid stimulating hormone or TSH), a member of the glycoprotein hormone family. TSH is released by the anterior pituitary gland and is the main regulator of thyroid gland growth and development. Upon binding circulating thyrotropin, a G-protein signal cascade activates adenylyl cyclase and […] cAMP concentration is increased. cAMP is a key second messenger involved extensively in cellular signal transduction pathways associated with the majority of G-protein coupled receptors (GPCRs). The activation of these GPCRs by neurotransmitters, lipids, nucleotides, peptides and hormones results in the activation or the inhibition of plasma membrane-bound adenylate cyclase through heterotrimeric G-proteins. A cell-based TSHR assay can be used to screen chemical compounds that modulate TSHR either in agonist or antagonist mode.
Tox21 Assay Protocol Summary: TSHR-Hek293 cells were dispensed at 800 cells/4uL/well in 1536-well white plates using a Multidrop dispenser. After the assay plates were incubated at a 37C/5% CO2 incubator for 18 hrs, 23 nL of compounds dissolved in DMSO, positive controls or DMSO only was transferred to the assay plate by a pin tool, followed by 1 ul medium containing Ro20-1724. For the antagonist mode screening, 1 uL of TSH was added on the top of the cell/compound mixtures to achieve a final agonist concentration of 1.5 ng/mL. After 30 min of incubation at room temperature, 2.5 ul/well of cAMP-d2 and 2.5 ul/well of anti-cAMP-cryptate were added respectively into the assay plates using a Flying Reagent Dispenser. The plates were incubated at room temperature for 1 hr. The fluorescence intensity in the plates was measured using an Envision plate reader. Each test compound was measured at 15 concentrations and in triplicates.
For orientation: Quantitative high-throughput screening tests each substance at several concentrations.
For the compound `O=C(O)c1ccccc1C(=O)O`, the result was inactive.

In the case of `Cc1ccc(S(=O)(=O)N=C=O)cc1`, the call was inactive.

Turning to `Cc1ccc([N+](=O)[O-])cc1S(=O)(=O)O`, the outcome was inactive.

For the compound `c1ccc(Oc2ccccc2)cc1`, the call was inactive.

In the case of `O=C(O)/C=C/C(=O)O`, the call was inactive.

Turning to `CCCCCCO`, the compound was classed as inactive.

As to `CCCCCCCCCCCC(=O)OC`, the result was inactive.

For `CN1C(=O)CC[C@H]1c1cccnc1`, the outcome was inactive.

Turning to `C[Si]1(C)O[Si](C)(C)O[Si](C)(C)O[Si](C)(C)O1`, the outcome was inactive.

As to `CCCCC(C=O)CC` (stereo not given), the outcome was inactive.

Turning to `OCc1cccc(Oc2ccccc2)c1`, the call was inactive.

Consider `CC(CCl)OP(=O)(OC(C)CCl)OC(C)CCl` (stereo not given), for which the compound was classed as inactive.

As for `CCOC(=O)n1ccn(C)c1=S`, the result was inactive.

Turning to `CN(C)c1ccc(O)c2c1C[C@H]1C[C@H]3[C@H](N(C)C)C(=O)C(C(N)=O)=C(O)[C@@]3(O)C(=O)C1=C2O`, the call was inactive.

With `O=C(O)c1ccc(C(=O)O)c(C(=O)O)c1`, the compound was classed as inactive.

As to `CN(C)CCOC(=O)COc1ccc(Cl)cc1`, the compound was classed as inactive.

For `CC(=O)OCc1ccccc1`, the compound was called inactive.

`O=C(O)Cn1c(=O)n(Cc2ccc(Br)cc2F)c(=O)c2ccc(Cl)cc21`: the call was inactive.

On to `CCOCCOCCOCCO`, for which the compound was classed as inactive.

With `C=Cc1ccc(C)cc1`, the call was inactive.

In the case of `OC1C(O)C(O)C(O)C(O)C1O` (stereo not given), the result was inactive.

Consider `CCCCCCCCCCCCCCCCO`, for which the result was inactive.

Regarding `CCCCCCCCCCN`, the outcome was inactive.

With `O=C(O)c1cc2ccccc2cc1O`, the outcome was inactive.

For `Brc1ccc(Br)c(Br)c1`, the outcome was inactive.

Regarding `COC(=O)c1cccnc1`, the call was inactive.

Consider `CC(C)=CCl`, for which the outcome was inactive.

Regarding `CC(C)(Oc1ccc(CCNC(=O)c2ccc(Cl)cc2)cc1)C(=O)O`, the result was inactive.

For `C=CC[N+](C)(C)CC=C`, the compound was called inactive.

Take `CC(C)CC(C)O` (stereo not given): the call was inactive.

As to `CNC(=O)Oc1ccc2c(c1)[C@]1(C)CCN(C)[C@@H]1N2C`, the compound was called inactive.

In the case of `C=CC(=O)OCCC(=O)O`, the compound was classed as inactive.

As for `C[C@]12CC[C@@H]3c4ccc(O)cc4CC[C@H]3[C@@H]1C[C@@H](O)[C@@H]2O`, the compound was classed as inactive.

As for `COc1ccccc1OCC(O)CO` (stereo not given), the compound was called inactive.

With `C=CCc1ccc(OC)c(OC)c1`, the compound was classed as inactive.

Consider `CSc1ccc(Cl)cc1`, for which the result was inactive.

On to `C=C(C)CNCC`, for which the compound was called inactive.

For the compound `CCCCCCCO`, the result was inactive.

As for `COc1ccc(OC)cc1`, the outcome was inactive.

As to `CC(=O)OCc1ccco1`, the call was inactive.
